Data on 26 molecules can be found in PubChem BioAssay AID449762 (Southern Research Specialized Biocontainment Screening …, 2010).

Screen size: about 330,000 compounds; about 1,900 (0.58%) were called active. Not shown: some 4% with an inconclusive outcome. A selection follows. Entries with a potency or affinity are not part of this list. Unmarked numbers belong to inactive results. Rule as the data show it: inconclusive = inhibition above about 70% without an active follow-up result; inactive = below that.

A short description of this assay: M. tuberculosis growth inhibition, HTS (AID 449762).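 Also: bacterial growth assessed after seven days of incubation.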 Particulars: M. tuberculosis H37Rv growth inhibition, 7H9 media; at 25 µM; stronger effect = higher value.
What is called inhibition is the change of the read-out against control, counted positive when it falls. Consider `O=C(Nc1ccc2c(c1)CCCN2C(=O)c1cccs1)c1cccc(F)c1`, for which the inhibition is 25.3%.
As for `CC1=NN(c2ccccc2)C(=O)/C1=C/c1c(C)[nH]n(-c2ccc(C)cc2)c1=O`, the figure is 3.09%; as for `CC1=NN(c2ccccc2)C(=O)/C1=C/c1c(O)n(-c2ccc(F)cc2)[nH]c1=O`, -0.04%; as for `Cc1ccc(-c2nc(N)n(S(C)(=O)=O)n2)cc1`, -7.35%.
Consider `Nc1nc2sc3c(c2c(=O)s1)CCCC3`, for which the inhibition is -5.9%.
As for `Nc1c2c(nc3sc4c(c13)CCCC4)CCCCCC2`, the figure is 11.9%.
For the molecule `COCCn1nnnc1C(c1ccccc1)N1CCN(Cc2ccc3c(c2)OCO3)CC1` (stereo unspecified), the inhibition is 5.3%.
As for `CCN1CCN(C(c2ccccc2)c2nnnn2Cc2ccc3c(c2)OCO3)CC1` (stereo unspecified), the figure is -1.8%.
The figure for `Cc1cc(C(=O)CSc2nnc(-c3ccco3)o2)c(C)n1C` is 0.77%; for `COc1ccc(N2CCN(C(=O)CSc3nc(C)cs3)CC2)cc1` it is 13.4%.
As for `COCC(C)n1c(SCC(=O)Nc2oc(C)c3c(C)n[nH]c(=O)c23)nc2ccccc2c1=O` (stereo unspecified), the figure is 1.83%.
As for `COc1cccc2cc(C(=O)N(C)C3CCN(C)CC3)c(=O)oc12`, the inhibition was 2.2%.
As for `CCOc1ccc(NC(=O)Nc2cccn(Cc3ccccc3)c2=O)cc1`, the figure is 11.4%.
The figure for `CSc1ccc(NC(=O)Nc2cccn(Cc3ccccc3F)c2=O)cc1` is 0.76%; for `Cc1nnc(SCCC(=O)Nc2ccc(F)cc2)s1` it is 58.3%; for `Cc1ccc(NC(=O)c2ccccc2NC(=O)c2cccnc2)cc1` it is 11.1%.
The figure for `O=C(NNC(=S)Nc1ccccc1Cl)c1ccccc1` is -3.72%; for `CCn1cc(C(=O)NC(C)C)c(=O)c2cc(F)c(N3CCN(C(=O)c4ccco4)CC3)cc21` it is 19.2%.
With `CCn1cc(C(=O)NCC(C)C)c(=O)c2cc(F)c(N3CCN(C(=O)c4ccco4)CC3)cc21`, the inhibition was 0.58%.
As for `Cc1cc(C)nc(-n2nc(C)cc2NC(=O)c2ccc(S(=O)(=O)N3CCOCC3)cc2)n1`, the figure is 9.62%; as for `Cc1nn(C)c(C)c1/C=C(/C(=O)C(C)(C)C)n1cncn1`, -1.56%.
`CC(=O)N/C(=C\c1cccc([N+](=O)[O-])c1)C(=O)NC(C)C`: the inhibition is -0.52%.
In the case of `Cc1c(Oc2ccc(C(F)(F)F)cc2[N+](=O)[O-])ccc2c3c(c(=O)oc12)CCC3`, the inhibition is -1.9%.
`CCOc1ccc(N2C(=O)CC(NCC#N)C2=O)cc1` (stereo unspecified): the inhibition is 0.53%.
The figure for `O=C1Nc2cc(C(=O)NCCCN3CCOCC3)ccc2S/C1=C/c1ccccc1F` is 16.4%; for `COc1ccc(/C=C2/Sc3ccc(C(=O)NCCCN4CCOCC4)cc3NC2=O)cc1OC` it is -4.7%.
